# Only a selection was taken, and hits are over-represented in it overall.
# ALOX15B inhib: qHTS Assay for Inhibitors of 15-hLO-2 (15-human lipoxygenase 2) | purified 15hLO-2, xylenol orange hydroperoxide absorbance | Potency, µM (top dose mostly 57.1 µM), without a hit: at the top dose activity change, negative = inhibition, hits mostly inhibitors | hit rate 0.56% among 110,000 | AID 881, 2007; also: potency is read from the fitted curve at half-maximal effect; nearly all actives have a fitted effect of over 60% in size
#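 Purified human 15hLO-2 (50 nM) preincubated 15 min with compound, then 45 uM arachidonic acid for 90 min at RT in 25 mM Hepes pH 7.5, 0.01% Triton X-100. Hydroperoxide detected by Fe-xylenol orange; 573/405 nm absorbance ratio.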
# IMPase inh: qHTS Assay for Identifying the Cell-Membrane Permeable IMPase Inhibitors; inhibition (IP1 accumulation), % at 46.1 µM; AID 901, 2007; 120,000 tested, under 10 active; Inositol monophosphatase 1 (Rattus norvegicus), P97697; CHO-M1 cells, IP1 accumulation, HTRF TR-FRET ratio; active = well fitted curve in the direction sought with a large enough effect in the signal ratio, not every such curve was filed as active; inconclusive = small, poorly fitted or top-dose-only effect, or a change in a side signal; inactive = no such curve, though single readings can be large or run the other way; the % refers to the signal ratio;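 also: cells stimulated with carbachol in lithium chloride buffer; plate controls were DMSO basal wells for no effect and reference inhibitor wells for full effect; higher means more IMPase inhibition seen as more IP1 and lower FRET ratio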
#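 Seeded CHO-M1 cells were dosed with compound at up to 46 uM, stimulated with carbachol for 30 min, then lysed in IP-One detection reagents. Higher IP1 lowers the TR-FRET signal.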
# 12-hLO inh: qHTS Assay for Inhibitors of 12-hLO (12-human lipoxygenase) | hit rate 0.12% among 150,000 | Potency, µM (titrated, usually from 57.1 µM), inactives show at the top dose activity change, negative = inhibition, actives largely listed as inhibitors | purified 12-hLO, xylenol orange hydroperoxide absorbance | AID 1452, 2008; also: potency is read from the fitted curve at half-maximal effect; nearly all actives have a fitted effect of over 55% in size
# Target sequence (P18054 whole entry, looked up): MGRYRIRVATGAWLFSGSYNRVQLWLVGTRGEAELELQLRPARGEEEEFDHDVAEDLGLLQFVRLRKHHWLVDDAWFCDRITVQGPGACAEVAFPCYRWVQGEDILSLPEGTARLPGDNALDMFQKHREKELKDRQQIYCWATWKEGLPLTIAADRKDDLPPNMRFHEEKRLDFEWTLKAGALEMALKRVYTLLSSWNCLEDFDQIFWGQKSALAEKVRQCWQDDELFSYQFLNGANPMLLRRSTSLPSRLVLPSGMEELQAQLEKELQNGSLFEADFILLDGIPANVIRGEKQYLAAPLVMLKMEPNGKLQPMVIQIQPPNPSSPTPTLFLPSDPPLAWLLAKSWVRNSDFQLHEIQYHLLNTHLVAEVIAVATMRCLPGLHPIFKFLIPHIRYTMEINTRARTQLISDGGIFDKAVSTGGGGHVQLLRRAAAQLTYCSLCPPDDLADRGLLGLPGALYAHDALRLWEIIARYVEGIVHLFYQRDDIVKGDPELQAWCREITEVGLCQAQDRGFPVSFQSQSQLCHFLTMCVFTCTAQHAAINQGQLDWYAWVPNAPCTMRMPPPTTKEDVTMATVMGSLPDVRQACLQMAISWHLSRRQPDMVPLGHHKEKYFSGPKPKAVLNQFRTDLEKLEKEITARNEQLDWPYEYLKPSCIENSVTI
#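 Lipoxygenase turnover measured by absorbance at 573 and 405 nm after Fe-XO development. Human 12hLO 150 nM, arachidonate 40 uM, pH 7.0 Hepes buffer with detergent; 15 min compound preincubation, 30 min reaction.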
# IMPase Li cell: qHTS Assay for Identifying the Cell-Membrane Permeable IMPase Inhibitors: Potentiation with Lithium; CHO-M1 cells, IP1 TR-FRET (IP-One), carbachol + lithium; Potency, µM (top dose mostly 59.4 µM), without a hit: at the top dose activity, negative = IMPase inhibition, most hits filed as inhibitors; hit rate 0.35% among 210,000;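 also: IP1 builds up when IMPase is blocked and the TR-FRET signal falls; potency is read from the fitted curve at half-maximal effect; plate controls were basal vehicle for no effect and high inhibitor control for full effect; nearly all actives have a fitted effect of over 50% in size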
#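 Concentration–response in CHO-M1 cells, lithium-potentiated; 30 min at 37C. IP1 detected by competitive TR-FRET after 10 min lysis at RT. Hill-fitted AC50.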
# Starred values were filed as active, the others as inactive; ? = inconclusive; · = no result given; [ ] = another dose, or the depositor's remark. Unless noted, calls follow the shape of the dose curve; as a rule, active = well fitted curve in the direction sought with a large enough effect; inconclusive = small, poorly fitted or top-dose-only effect, or another doubt; inactive = no such curve, though single readings can be large; an effect the other way counts as inactive or inconclusive. Unless noted, % is scaled to controls: 0 for no effect and ±100 for the full control effect.
SMILES,ALOX15B inhib,IMPase inh,12-hLO inh,IMPase Li cell
O=C(c1csnn1)N1CCC2(CC1)CCN(c1cccc(-c3ccccc3)c1)CC2,3%,·,5%,5%
CCc1ccc2c(c1)N(C[C@H](C)CN(C)C)c1ccccc1S2,4%[11.4 µM],·,3%[11.4 µM],34%
CCC(C)(C)C(=O)O[C@@H]1C[C@H](C)C=C2C=C[C@H](C)[C@@H](CC[C@H]3C[C@@H](O)CC(=O)O3)[C@H]21,10%[25.6 µM],·,-3%[25.6 µM],·
N#CC1=C2SCC(O)(c3ccccc3)N2C(=O)CC1c1cccs1 (centres undefined),-14%,?,-19%,·
CCc1ccc(CNc2ccc(N3CCN(C(C)=O)CC3)cc2)cc1,13µM*,12,?,45%[38.3 µM]
COC(=O)c1cc(Br)c(=O)n(-c2cc(C)on2)c1,-1%,?,-2%,10µM*
COc1ccc(S(=O)(=O)/N=C2/C=CC(=O)C(C)=C2C)cc1,13µM*,5,-22%,-11%[38.3 µM]
NCCOB(c1ccccc1)c1ccccc1,20µM*,13,?,29%
CSCCC(Nc1ncnc2ccc(Br)cc12)C(=O)O (centres undefined),-5%,-27,5%,10µM*
Oc1ccccc1NCC(O)Cn1ccc2ccccc21 (centres undefined),13µM*,7,-26%,·
COc1cccc(-c2ccc(C#N)c(SCC(=O)NCCc3cccc(Cl)c3)n2)c1,·,-20,3%,11µM*
Cc1ccc2nc(SCC(=O)NCc3ccco3)c(C#N)cc2c1,9%[2.29 µM],?,-4%,?
O=C[C@@H]1CCCN1C(=O)[C@@H]1CCCN1C(=O)OCc1ccccc1,·,·,·,11%
COC(=O)C(CC(C)C)NC(=O)CSc1nc(-c2ccccc2)c(C#N)c(=O)[nH]1 (centres undefined),-7%,?,-1%,8.9µM*
CC(C)c1ccc(NC(=O)Cn2c(=O)n(CC3CCC(C(=O)NCCc4ccccc4)CC3)c(=O)c3ccccc32)cc1 (centres undefined),·,1,·,·
Oc1ccc(NCc2ccccc2OCc2ccccc2F)cc1,13µM*,15,?,11%[38.3 µM]
O=C(C1=C(O)C(=O)N(c2ncccn2)C1c1ccc(Cl)cc1)c1ccco1 (centres undefined),20%,?,-9%,13µM*
CCNc1ncc2nc(CCc3ccccc3)c(=O)n(CCOC)c2n1,-1%,·,-2%,4%
COCCCN1C(=O)C(=O)/C(=C(/O)c2ccc(OC(C)C)c(C)c2)C1c1ccncc1 (centres undefined),-10%,-30,-13%,10µM*
NCCOc1ccccc1OCCN,·,·,·,-2%
CCn1c(=O)cc(SCC(=O)NCc2cccnc2)c2ccccc21,6%,?,3%,10µM*
Cc1nc2ncnn2c(N2CCC(C(=O)NC3CCCC3)CC2)c1Cc1ccccc1,-1%,3,-1%,21%[38.3 µM]
COc1cccc(C2CC(=O)N3CN(c4cccc(Cl)c4C)CSC3=C2C#N)c1OC (centres undefined),13µM*,-4,?,-2%[38.3 µM]
O=C(COc1ccc2ccccc2c1Br)NNC(=O)Nc1ccccc1,?,-18,-1%,11µM*
O=C(CC1(O)C(=O)c2ccccc2C1=O)c1ccccc1,·,·,-4%,-1%
SMILES,ALOX15B inhib,IMPase inh,12-hLO inh,IMPase Li cell
COc1cccc(-c2nc(NCC3CCCO3)c3ccccc3n2)c1O (centres undefined),-8%,2,-2%,14µM*
c1ccc2c(c1)C(=Nc1ccc(N=C3c4ccccc4-c4ccccc43)cc1)c1ccccc1-2,1%[11.4 µM],·,-3%[11.4 µM],11%
COC(=O)N1CCC2(CCN(Cc3nccs3)CC2)CC1,3%,·,0%,9%
N#C/C(=C\c1c[nH]c2ccccc12)C(=O)c1ccc(O)c(O)c1,-29%,10,4µM*,35%
Cc1cc(O)c(NC(=S)NC(=O)c2ccc(-c3ccc(Cl)cc3)o2)cc1C,13µM*,9,?,-7%
Clc1ccccc1-c1cncnc1NCCN1CCOCC1,1%,·,·,19%
S=C(Nc1ccccc1)Nc1nc2ccccc2n1CCOc1ccccc1,?,5,20µM*,11%[38.3 µM]
Cc1cc(C)c2c(=O)n(CC(=O)N3CCC(Cc4ccccc4)CC3)sc2n1,·,0,-16%,4%
Brc1cc(Br)c2ncnc(N3CCCCC3)c2c1,-3%,?,-10%,13µM*
CCOc1cccc(CNc2ccc(O)cc2)c1OCc1ccccc1Cl,·,-1,?,13%

# From PubChem
